Assay results from PubChem BioAssay AID1159580 (chemical genetic matrix, 2015).
The whole screen tested about 5,500 compounds, of which about 2,000 (36%) were called active. Inconclusive results (about 18%) are left out. Rule as the data show it: active = normalized growth mostly below about 0.91 (no sharp cut-off); inconclusive = no clear call, values can overlap the other calls; inactive = mostly above about 0.92. The list shows a part of the results.

Assay: chemical genetic growth profiling, strain panel (AID 1159580);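 also: tested at 20 µM; growth read once vehicle control cultures reached saturation at 30 °C; 1 = growth at the plate median or of vehicle wells; lower values mean less growth of the strain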
Settings: growth OD
[1] = S. cerevisiae deletion strains, locus YAL013W, strain DEP1, active compounds read low
[2] = S. cerevisiae deletion strains, locus YBR229C, strain ROT2, active compounds read low
[3] = S. cerevisiae deletion strains, locus YDL101C, strain DUN1, active compounds read low
[4] = S. cerevisiae deletion strains, locus YDR150W, strain NUM1, active compounds read low
[5] = S. cerevisiae deletion strains, locus YEL061C, strain CIN8, active compounds read low
[6] = S. cerevisiae deletion strains, locus YGR078C, strain PAC10, active compounds read low
[7] = S. cerevisiae deletion strains, locus YGR229C, strain SMI1, active compounds read low
[8] = S. cerevisiae deletion strains, locus YHR030C, strain SLT2, active compounds read low
[9] = S. cerevisiae deletion strains, locus YHR087W, strain rtc3, active compounds read low
[10] = S. cerevisiae deletion strains, locus YJR043C, strain POL32, active compounds read low
[11] = S. cerevisiae deletion strains, locus YJR075W, strain HOC1, active compounds read low
[12] = S. cerevisiae deletion strains, locus YKL190W, strain CNB1, active compounds read low
[13] = S. cerevisiae deletion strains, locus YLR039C, strain RIC1, active compounds read low
[14] = S. cerevisiae deletion strains, locus YLR058C, strain SHM2 (second series), active compounds read low
[15] = S. cerevisiae deletion strains, locus YLR085C, strain ARP6, active compounds read low
[16] = S. cerevisiae deletion strains, locus YLR262C, strain YPT6, active compounds read low
[17] = S. cerevisiae deletion strains, locus YML094W, strain GIM5, active compounds read low
[18] = S. cerevisiae deletion strains, locus YMR219W, strain ESC1, active compounds read low
[19] = S. cerevisiae deletion strains, locus YMR263W, strain SAP30, active compounds read low
[20] = S. cerevisiae deletion strains, locus YMR307W, strain GAS1, active compounds read low
[21] = S. cerevisiae deletion strains, locus YNL128W, strain TEP1, active compounds read low
[22] = S. cerevisiae deletion strains, locus YNL153C, strain GIM3, active compounds read low
[23] = S. cerevisiae deletion strains, locus YNL298W, strain CLA4 (second series), active compounds read low
[24] = S. cerevisiae deletion strains, locus YNL322C, strain KRE1, active compounds read low
[25] = S. cerevisiae deletion strains, locus YNR030W, strain Alg12, active compounds read low
[26] = S. cerevisiae deletion strains, locus YPL055C, strain LGE1, active compounds read low
[27] = S. cerevisiae deletion strains, locus YPL241C, strain CIN2, active compounds read low
[28] = S. cerevisiae deletion strains, locus YPR135W, strain CTF4, active compounds read low
[29] = S. cerevisiae strains, strain wild type, active compounds read low
[30] = S. cerevisiae deletion strains, locus YAL040C, strain CLN3, active compounds read low
[31] = S. cerevisiae deletion strains, locus YCL061C, strain MRC1 (second series), active compounds read low
[32] = S. cerevisiae deletion strains, locus YDR363W, strain ESC2, active compounds read low
[33] = S. cerevisiae deletion strains, locus YER002W, strain NOP16, active compounds read low
[34] = S. cerevisiae deletion strains, locus YNL175C, strain NOP13, active compounds read low
[35] = S. cerevisiae deletion strains, locus YNL197C, strain WHI3, active compounds read low
[36] = S. cerevisiae deletion strains, locus YNL224C, strain SQS1, active compounds read low
[37] = S. cerevisiae deletion strains, locus YOR083W, strain WHI5 (second series), active compounds read low
[38] = S. cerevisiae deletion strains, locus YJL187C, strain SWE1, active compounds read low

Measured: normalized growth

CC1(C)/C(=N/OC(=O)c2cccc(C(F)(F)F)c2)[C@]2(C)CCC1C2
inactive: [1] 1.01 | [2] 1.01 | [3] 1.04 | S. cerevisiae deletion strains, locus YDL134C, strain PPH21, active compounds read low 1 | [4] 0.989 | [5] 1.04 | [6] 0.996 | [7] 0.999 | [8] 0.88 | [9] 0.99 | [10] 0.978 | [11] 0.979 | [12] 1.01 | [13] 0.977 | [14] 1.01 | [15] 1 | [16] 0.964 | [18] 0.987 | [19] 0.967 | [20] 0.741 | [21] 1.01 | [22] 0.963 | [23] 0.987 | [24] 1.02 | [25] 1.01 | S. cerevisiae deletion strains, locus YOL006C, strain TOP1, active compounds read low 0.898 | [26] 1 | [27] 1.01 | [28] 1.06 | [29] 0.999
active: [17] 1.18 [resistant]

NC(=NCCC[C@H](N)C(=O)O)NO
inactive: [1] 1.03 | [30] 1 | [31] 1.01 | [32] 1.02 | [33] 1.01 | [6] 1.02 | [21] 1 | [34] 1 | [35] 1.01 | [36] 0.992 | [37] 1.01 | [27] 1.01

CC(C)[C@H](N)C(=O)OCCOCn1cnc2c(=O)[nH]c(N)nc21
inactive: S. cerevisiae deletion strains, locus YAL021C, strain ccr4, active compounds read low 1.06 | S. cerevisiae deletion strains, locus YAL026C, strain drs2, active compounds read low 1.02 | S. cerevisiae deletion strains, locus YAL030W, strain snc1, active compounds read low 1.03 | S. cerevisiae deletion strains, locus YBL061C, strain skt5, active compounds read low 1.02 | S. cerevisiae deletion strains, locus YBR009C, strain hhf1, active compounds read low 0.961 | S. cerevisiae deletion strains, locus YBR023C, strain chs3, active compounds read low 1.02 | S. cerevisiae deletion strains, locus YBR171W, strain sec66, active compounds read low 1.01 | S. cerevisiae deletion strains, locus YBR231C, strain swc5, active compounds read low 0.934 | S. cerevisiae deletion strains, locus YBR279W, strain paf1, active compounds read low 1.02 | S. cerevisiae deletion strains, locus YCL011C, strain gbp2, active compounds read low 1.01 | S. cerevisiae deletion strains, locus YCL016C, strain dcc1, active compounds read low 1.05 | S. cerevisiae deletion strains, locus YCL069W, strain vba3, active compounds read low 1 | S. cerevisiae deletion strains, locus YCR088W, strain abp1, active compounds read low 1.02 | S. cerevisiae deletion strains, locus YDL005C, strain med2, active compounds read low 1.02 | S. cerevisiae deletion strains, locus YDL040C, strain nat1, active compounds read low 0.998 | S. cerevisiae deletion strains, locus YDR001C, strain nth1, active compounds read low 1.01 | S. cerevisiae deletion strains, locus YDR069C, strain doa4, active compounds read low 1 | S. cerevisiae deletion strains, locus YDR137W, strain rgp1, active compounds read low 1.08 | S. cerevisiae deletion strains, locus YDR159W, strain sac3, active compounds read low 0.94 | S. cerevisiae deletion strains, locus YDR195W, strain ref2 0.973 | S. cerevisiae deletion strains, locus YDR297W, strain sur2, active compounds read low 1 | S. cerevisiae deletion strains, locus YDR334W, strain swr1, active compounds read low 1.01 | S. cerevisiae deletion strains, locus YDR335W, strain msn5, active compounds read low 1.01 | S. cerevisiae deletion strains, locus YDR392W, strain spt3, active compounds read low 1.03 | S. cerevisiae deletion strains, locus YEL003W, strain gim4, active compounds read low 0.996 | S. cerevisiae deletion strains, locus YEL037C, strain rad23, active compounds read low 1.01 | S. cerevisiae deletion strains, locus YEL061C, strain CIN8 (second series), active compounds read low 1 | S. cerevisiae deletion strains, locus YER015W, strain faa2, active compounds read low 1.01 | S. cerevisiae deletion strains, locus YER016W, strain bim1, active compounds read low 1.05 | S. cerevisiae deletion strains, locus YER111C, strain swi4, active compounds read low 1.03 | S. cerevisiae deletion strains, locus YER155C, strain BEM2 (second series), active compounds read low 1.11 | S. cerevisiae deletion strains, locus YFR010W, strain ubp6, active compounds read low 0.974 | S. cerevisiae deletion strains, locus YGL167C, strain pmr1, active compounds read low 1.01 | S. cerevisiae deletion strains, locus YGL173C, strain kem1, active compounds read low 1.01 | S. cerevisiae deletion strains, locus YGL227W, strain vid30, active compounds read low 1.01 | S. cerevisiae deletion strains, locus YGL240W, strain doc1, active compounds read low 0.993 | S. cerevisiae deletion strains, locus YGL253W, strain hxk2, active compounds read low 0.981 | S. cerevisiae deletion strains, locus YHR013C, strain ard1, active compounds read low 1.02 | S. cerevisiae deletion strains, locus YHR027C, strain rpn1, active compounds read low 1.01 | [8] 1.07 | S. cerevisiae deletion strains, locus YHR079C, strain IRE1, active compounds read low 1.07 | S. cerevisiae deletion strains, locus YHR142W, strain chs7, active compounds read low 0.988 | S. cerevisiae deletion strains, locus YJL092W, strain hpr5, active compounds read low 1.01 | S. cerevisiae deletion strains, locus YJL095W, strain BCK1 (second series), active compounds read low 1.04 | S. cerevisiae deletion strains, locus YJL095W, strain BCK1, active compounds read low 1.02 | S. cerevisiae deletion strains, locus YJL115W, strain asf1, active compounds read low 1.01 | S. cerevisiae deletion strains, locus YJL129C, strain trk1, active compounds read low 0.982 | S. cerevisiae deletion strains, locus YJL154C, strain vps35, active compounds read low 1.01 | S. cerevisiae deletion strains, locus YJL164C, strain tpk1, active compounds read low 0.995 | S. cerevisiae deletion strains, locus YJL166W, strain qcr8, active compounds read low 1.03 | [38] 1 | S. cerevisiae deletion strains, locus YJR066W, strain TOR1, active compounds read low 0.99 | S. cerevisiae deletion strains, locus YKL160W, strain elf1, active compounds read low 1.06 | S. cerevisiae deletion strains, locus YKR026C, strain gcn3, active compounds read low 1.01 | S. cerevisiae deletion strains, locus YKR091W, strain srl3, active compounds read low 1.01 | S. cerevisiae deletion strains, locus YLL001W, strain dnm1, active compounds read low 0.96 | S. cerevisiae deletion strains, locus YLL026W, active compounds read low 1.01 | S. cerevisiae deletion strains, locus YLL041C, strain sdh2, active compounds read low 1.03 | S. cerevisiae deletion strains, locus YLR027C, strain aat2, active compounds read low 1.01 | S. cerevisiae deletion strains, locus YLR113W, strain HOG1, active compounds read low 0.977 | S. cerevisiae deletion strains, locus YLR221C, strain rsa3, active compounds read low 0.96 | S. cerevisiae deletion strains, locus YLR258W, strain gsy2, active compounds read low 1.03 | S. cerevisiae deletion strains, locus YLR262C, strain YPT6 (second series), active compounds read low 1.01 | S. cerevisiae deletion strains, locus YLR320W, strain mms22, active compounds read low 0.971 | S. cerevisiae deletion strains, locus YLR342W, strain FKS1, active compounds read low 1.03 | S. cerevisiae deletion strains, locus YLR357W, strain rsc2, active compounds read low 1.04 | S. cerevisiae deletion strains, locus YLR370C, strain arc18, active compounds read low 1.03 | S. cerevisiae deletion strains, locus YLR384C, strain iki3, active compounds read low 1.03 | S. cerevisiae deletion strains, locus YML120C, strain ndi1, active compounds read low 0.969 | S. cerevisiae deletion strains, locus YMR058W, strain fet3, active compounds read low 1.04 | S. cerevisiae deletion strains, locus YMR125W, strain sto1, active compounds read low 1.04 | S. cerevisiae deletion strains, locus YMR129W, active compounds read low 1.02 | S. cerevisiae deletion strains, locus YMR205C, strain PFK2, active compounds read low 1.01 | S. cerevisiae deletion strains, locus YMR231W, strain pep5, active compounds read low 1 | S. cerevisiae deletion strains, locus YNL071W, strain lat1, active compounds read low 1.02 | S. cerevisiae deletion strains, locus YNL183C, strain NPR1, active compounds read low 0.946 | S. cerevisiae deletion strains, locus YNL209W, strain ssb2, active compounds read low 1.02 | S. cerevisiae deletion strains, locus YNL248C, strain rpa49, active compounds read low 1.04 | S. cerevisiae deletion strains, locus YNL322C, strain KRE1 (second series), active compounds read low 1.04 | S. cerevisiae deletion strains, locus YNR049C, strain mso1, active compounds read low 0.998 | S. cerevisiae deletion strains, locus YOR001W, strain rrp6, active compounds read low 0.943 | S. cerevisiae deletion strains, locus YOR070C, strain gyp1, active compounds read low 1.03 | S. cerevisiae deletion strains, locus YOR080W, strain dia2, active compounds read low 1.01 | S. cerevisiae deletion strains, locus YOR083W, strain WHI5, active compounds read low 0.992 | S. cerevisiae deletion strains, locus YOR106W, strain vam3, active compounds read low 1.02 | S. cerevisiae deletion strains, locus YOR231W, strain MKK1, active compounds read low 1.04 | S. cerevisiae deletion strains, locus YOR265W, strain rbl2, active compounds read low 1.01 | S. cerevisiae deletion strains, locus YOR270C, strain vph1, active compounds read low 0.864 | S. cerevisiae deletion strains, locus YOR290C, strain snf2, active compounds read low 1.05 | S. cerevisiae deletion strains, locus YPL051W, strain arl3, active compounds read low 1.04 | S. cerevisiae deletion strains, locus YPL078C, strain atp4, active compounds read low 1.04 | S. cerevisiae deletion strains, locus YPL106C, strain sse1, active compounds read low 1.06 | S. cerevisiae deletion strains, locus YPL240C, strain hsp82, active compounds read low 1.01 | S. cerevisiae deletion strains, locus YPL256C, strain CLN2, active compounds read low 1.08

COC(=O)c1c(C)[nH]c(C)c1C(=O)c1ccccc1Cc1ccccc1
inactive: [30] 0.995 | [31] 1 | [32] 1.02 | [33] 0.984 | [6] 0.989 | [7] 1.06 | [22] 0.987 | [34] 0.986 | [35] 0.983 | [36] 0.983 | [24] 1.01 | [37] 0.964 | [26] 1.01 | [27] 1

COC(=O)c1c(C)[nH]c(C)c1C(C)=O
inactive: [1] 1.03 | [2] 1.01 | [3] 0.968 | [4] 1.01 | [5] 1.01 | [6] 1.03 | [8] 1.05 | [9] 1.03 | [38] 0.995 | [10] 0.976 | [11] 0.999 | [12] 1.01 | [13] 1.07 | [14] 1 | [15] 1.18 | [16] 1.02 | [17] 1.04 | [18] 1.01 | [19] 1 | [20] 1.03 | [22] 0.994 | [23] 1.01 | [24] 1.01 | [25] 1.04 | [26] 1.05 | [27] 1.08 | [29] 1.01
active: [28] 1.36 [resistant]
